Measurements taken from PubChem BioAssay AID1159580 (chemical genetic matrix, 2015).
Hit rate of the full screen: of about 5,500 compounds, about 2,000 (36%) were called active. Another 18% or so got no clear call; they are omitted. Rule as the data show it: active = normalized growth mostly below about 0.91 (no sharp cut-off); inconclusive = no clear call, values can overlap the other calls; inactive = mostly above about 0.92. The list shows a part of the results.

Experiment: chemical genetic growth profiling, strain panel (AID 1159580);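 also: tested at 20 µM; growth read once vehicle control cultures reached saturation at 30 °C; 1 = growth at the plate median or of vehicle wells; lower values mean less growth of the strain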
Settings: S. cerevisiae deletion strains, growth OD
[1] = locus YAL013W, strain DEP1, stronger effect = lower value
[2] = locus YDR150W, strain NUM1, stronger effect = lower value
[3] = locus YGR078C, strain PAC10, stronger effect = lower value
[4] = locus YJR075W, strain HOC1, stronger effect = lower value
[5] = locus YMR263W, strain SAP30, stronger effect = lower value
[6] = locus YMR307W, strain GAS1, stronger effect = lower value
[7] = locus YNL153C, strain GIM3, stronger effect = lower value
[8] = locus YNL322C, strain KRE1, stronger effect = lower value
[9] = locus YPL055C, strain LGE1, stronger effect = lower value
[10] = locus YPL241C, strain CIN2, stronger effect = lower value
[11] = locus YAL040C, strain CLN3, stronger effect = lower value
[12] = locus YCL061C, strain MRC1 (second series), stronger effect = lower value
[13] = locus YDR363W, strain ESC2, stronger effect = lower value
[14] = locus YER002W, strain NOP16, stronger effect = lower value
[15] = locus YGR229C, strain SMI1, stronger effect = lower value
[16] = locus YNL128W, strain TEP1, stronger effect = lower value
[17] = locus YNL175C, strain NOP13, stronger effect = lower value
[18] = locus YNL197C, strain WHI3, stronger effect = lower value
[19] = locus YNL224C, strain SQS1, stronger effect = lower value
[20] = locus YOR083W, strain WHI5 (second series), stronger effect = lower value

Measured: normalized growth

COc1cc(/C=C(\C#N)C(N)=S)cc(OC)c1OC
active: locus YEL061C, strain CIN8, stronger effect = lower value 0.674 | locus YHR030C, strain SLT2, stronger effect = lower value 0.476 | locus YKL190W, strain CNB1, stronger effect = lower value 0.71 | locus YLR085C, strain ARP6, stronger effect = lower value 0.377 | locus YML094W, strain GIM5, stronger effect = lower value 0.86 | locus YNR030W, strain Alg12, stronger effect = lower value 0.761 | [10] 0.558
inactive: [1] 0.979 | locus YBR229C, strain ROT2, stronger effect = lower value 1.02 | locus YCL061C, strain MRC1, stronger effect = lower value 1 | locus YDL101C, strain DUN1, stronger effect = lower value 0.943 | locus YDL134C, strain PPH21, stronger effect = lower value 0.943 | [2] 0.961 | [3] 0.977 | locus YHR087W, strain rtc3, stronger effect = lower value 0.986 | locus YJL187C, strain SWE1, stronger effect = lower value 0.942 | locus YJR043C, strain POL32, stronger effect = lower value 0.986 | [4] 0.983 | locus YLR039C, strain RIC1, stronger effect = lower value 0.854 | locus YLR058C, strain SHM2 (second series), stronger effect = lower value 1.01 | locus YLR262C, strain YPT6, stronger effect = lower value 0.832 | locus YMR219W, strain ESC1, stronger effect = lower value 1.02 | [5] 0.982 | [6] 1.15 | [7] 0.989 | locus YNL298W, strain CLA4 (second series), stronger effect = lower value 0.886 | [8] 0.987 | [9] 0.966 | locus YPR135W, strain CTF4, stronger effect = lower value 0.756

COc1cc(/C=C(\C#N)C(=O)c2ccc(O)c(O)c2)cc(I)c1O
inactive: [1] 1.02 | [11] 1.03 | [12] 1.02 | [13] 1.02 | [14] 1 | [15] 0.971 | [5] 1.02 | [6] 1.03 | [16] 1.01 | [7] 1.02 | [17] 0.984 | [18] 1.04 | [19] 1 | [8] 1.03 | [20] 1.02

N#C/C(=C/c1ccc(O)c(O)c1)C(N)=S
inactive: [1] 0.959 | [11] 0.973 | [12] 0.997 | [14] 0.995 | [3] 0.995 | [15] 0.972 | [5] 0.956 | [6] 1 | [7] 0.988 | [17] 0.977 | [18] 0.98 | [19] 0.985 | [20] 0.958 | [10] 0.975
active: [13] 0.73

N#C/C(=C\c1ccc(O)c(O)c1)C(=O)NCCCNC(=O)/C(C#N)=C/c1ccc(O)c(O)c1
inactive: [11] 0.994 | [12] 1.01 | [13] 0.999 | [14] 0.987 | [3] 0.992 | [6] 0.982 | [17] 1.01 | [18] 0.988 | [19] 1 | [8] 0.981 | [20] 1.01 | [10] 0.997
active: [15] 0.758

COc1cc(C=C(C#N)C#N)cc(O)c1O
inactive: [1] 1.01 | [11] 0.941 | [12] 0.979 | [13] 0.997 | [14] 1 | [3] 0.982 | [5] 0.993 | [6] 0.993 | [16] 0.968 | [17] 0.972 | [18] 0.978 | [19] 0.969 | [20] 0.997 | [9] 1.01

N#C/C(=C\c1ccc(O)c(O)c1)C(=O)NCCc1ccccc1
inactive: [11] 0.986 | [12] 0.987 | [2] 0.988 | [13] 1 | [14] 0.995 | [3] 1.01 | [15] 0.952 | [4] 0.99 | [5] 1 | [6] 1.01 | [16] 0.999 | [17] 1 | [18] 1 | [19] 0.998 | [8] 1 | [20] 0.994 | [10] 0.996

N#C/C(=C\c1ccc(O)c(O)c1)C(=O)c1ccc(O)c(O)c1
inactive: [11] 1 | [12] 0.995 | [2] 0.997 | [13] 0.994 | [14] 1.02 | [3] 0.99 | [15] 1.03 | [6] 0.99 | [7] 1.04 | [17] 0.961 | [18] 0.994 | [19] 1 | [8] 0.99 | [20] 0.999 | [10] 0.991

CC(C)(C)c1cc(C=C(C#N)C#N)cc(C(C)(C)C)c1O
active: [18] 0.884 | [20] 0.85
inactive: [11] 0.965 | [12] 1.01 | [2] 1.01 | [13] 1.03 | [14] 1.02 | [15] 1.02 | [6] 0.999 | [16] 0.973 | [7] 0.821 | [17] 0.943 | [19] 0.931 | [10] 1
